The record followed here is PubChem BioAssay (EPA / NIEHS).

Read-out in test [1]: Intercellular Adhesion Molecule 1 (ICAM1), ICAM1 (gene 3383)
The test is described as follows: BSK_BE3C_ICAM1: BioMAP Diversity Plus: BE3C Assay for Intercellular Adhesion Molecule 1 (ICAM1) Biomarker Activity (AID 2284278).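 Note: cell-surface ICAM-1 protein level quantified by ELISA.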 Conditions: primary human bronchial epithelial cells. Summed up: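 hu bronchial epithelial primary cells, 24 h cpd exposure, ICAM-1 ELISA; gain-of-signal fit vs DMSO baseline.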

Read-out in test [2]: Interferon-inducible T-cell alpha chemoattractant (ITAC), CXCL11 (gene 6373)
As to the kind of experiment: BSK_BE3C_ITAC: BioMAP Diversity Plus: BE3C Assay for Interferon-inducible T-cell alpha chemoattractant (ITAC) Biomarker Activity (AID 2284279). Conditions: primary human bronchial epithelial cells. The procedure, abridged: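 ELISA read-out of I-TAC after 24 h chemical dosing of human lung primary bronchial epithelial cells; gain-of-signal fit vs DMSO baseline. Parallel SRB total-protein staining (0.1% SRB, 10% TCA fixation, 560 nm) assessed cytotoxicity.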

Read-out in test [3]: Interleukin-8 (IL8), CXCL8 (gene 3576)
As to the kind of experiment: BSK_BE3C_IL8: BioMAP Diversity Plus: BE3C Assay for Interleukin-8 (IL8) Biomarker Activity (AID 2284280). Conditions: primary human bronchial epithelial cells. Summed up: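 Measured at 24 h after treatment, IL-8 from human primary bronchial epithelial cells is determined by ELISA, and the response is modelled as increasing relative to DMSO negative control.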

Read-out in test [4]: Epidermal growth factor receptor (EGFR), EGFR (gene 1956)
The test is described as follows: BSK_BE3C_EGFR: BioMAP Diversity Plus: BE3C Assay for Epidermal growth factor receptor (EGFR) Biomarker Activity (AID 2284281). The settings on record: primary human bronchial epithelial cells. The procedure, abridged: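 Measured 24 h after dosing in primary human bronchial epithelial cultures, EGFR was read by ELISA; gain of signal over DMSO control defined activity.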

Read-out in another test: KRT18 (gene 3875)
As to the kind of experiment: BSK_BE3C_Keratin818: BioMAP Diversity Plus: BE3C Assay for Keratin 818 Biomarker Activity (AID 2284282). Conditions: primary human bronchial epithelial cells. The procedure, abridged:
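In this multiplexed primary-cell system, bronchial epithelial cells were dosed and harvested at 24 h. Keratin 8/18 was determined by ELISA and analysed for increases over DMSO controls.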

Read-out in test [5]: Matrix Metallopeptidase 9 (MMP9), MMP9 (gene 4318)
As to the kind of experiment: BSK_BE3C_MMP9: BioMAP Diversity Plus: BE3C Assay for Matrix Metallopeptidase 9 (MMP9) Biomarker Activity (AID 2284283). The settings on record: primary human bronchial epithelial cells. The procedure, abridged: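 BE3C, human bronchial epithelial primary cells; 24 h post-dose; MMP-9 by ELISA; positive fit vs DMSO; SRB (0.1%, TCA-fixed, 560 nm) parallel cytotox.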

Read-out in test [6]: Plasminogen activator inhibitor-1 (PAI1), SERPINE1 (gene 5054)
The test is described as follows: BSK_CASM3C_PAI1: BioMAP Diversity Plus: CASM3C Assay for Plasminogen activator inhibitor-1 (PAI1) Biomarker Activity (AID 2284284).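 Note: PAI-1 protein level measured by ELISA 24 h after dosing.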 The settings on record: primary human coronary artery smooth muscle cells.

Read-out in test [7]: Monocyte Chemoattractant Protein-1 (MCP1), CCL2 (gene 6347)
The test is described as follows: BSK_hDFCGF_MCP1: BioMAP Diversity Plus: hDFCGF Assay for Monocyte Chemoattractant Protein-1 (MCP1) Biomarker Activity (AID 2284285). Conditions: primary human foreskin fibroblasts. Summed up: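 MCP-1 ELISA readout was taken 24 hours after dosing primary human dermal fibroblasts in the hDFCGF system, with DMSO as baseline. Parallel sulforhodamine B staining of total protein tracked overt cytotoxicity.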

Read-out in test [8]: Vascular cell adhesion molecule 1 (VCAM1), VCAM1 (gene 7412)
The test is described as follows: BSK_IMphg_VCAM1: BioMAP Diversity Plus: IMphg Assay for Vascular cell adhesion molecule 1 (VCAM1) Biomarker Activity (AID 2284286). The settings on record: primary human endothelial cells with macrophages. Summed up:
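ELISA read-out of VCAM-1 on venular endothelial cell/macrophage co-cultures at 24 h post-treatment, with DMSO as baseline and positive-direction fitting. Parallel sulforhodamine B total-protein staining (560 nm) served as the overt cytotoxicity measure.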

Read-out in test [9]: Intercellular Adhesion Molecule 1 (ICAM1), ICAM1 (gene 3383)
The test is described as follows: BSK_hDFCGF_ICAM1: BioMAP Diversity Plus: hDFCGF Assay for Intercellular Adhesion Molecule 1 (ICAM1) Biomarker Activity (AID 2284287). Conditions: primary human foreskin fibroblasts. The procedure, abridged:
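ICAM-1 ELISA readout 24 h after dosing, DMSO as baseline, in human dermal foreskin fibroblast cultures. Cytotoxicity checked in parallel wells by SRB staining (0.1% SRB, 10% TCA fixation, 560 nm).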

Several values for one entry are separate records, joined by “and”; a condition that tells them apart may be missing. Equal values may be shown once. Some compounds were tested as several samples or in several runs, with calls that do not always agree. Activity calls are given as the source filed them. Rule for the calls: active = hit-call score of the fitted dose curve at least 0.9, where 1 is the maximum; inactive = score below 0.9.

On to `O=C(O)CCC(F)(F)C(F)(F)C(F)(F)F`, for which the outcome (in test [1]; in test [2]; in test [3]; in test [4]; with KRT18 (gene 3875); in [5]) was inactive. The outcome in test [6], in [7], in [8] and in [9] was inactive.
`CNS(=O)(=O)C(F)(F)C(F)(F)C(F)(F)C(F)(F)C(F)(F)C(F)(F)C(F)(F)C(F)(F)F`: the result (in test [1]; in test [2]; in test [4]; with KRT18 (gene 3875); in test [6]; in [7]) was inactive. The result in [8] and in test [9] was inactive. In addition, the AC50 is 30 µM (active) and 2.67 µM (active) in test [3]; 4.25 µM (active) and 373 nM (active) in test [5]; 16.3 µM (active) in test [8]; 36.8 µM (active) in test [9].
As to `OCCCCC(F)(F)C(F)(F)C(F)(F)C(F)(F)F`, the outcome (in test [1]; in [2]; in test [3]; in test [4]; in the test with KRT18 (gene 3875); in [5]) was inactive. Also, the result in [6], in [7], in [8] and in test [9] was inactive.
As for `O=C(O)C(F)(F)C(F)(F)C(F)(F)OC(F)(C(F)(F)F)C(F)(F)F`, the result (in test [1]; in test [2]; in test [3]; in test [4]; with KRT18 (gene 3875); in [5]) was inactive. In addition, the outcome in test [6], in test [7], in [8] and in [9] was inactive. In addition, the AC50 in test [5] is 6.87 µM (active).
Take `O=C(O)C(F)(F)OC(F)(F)C(F)(F)OC(F)(F)C(F)(F)OC(F)(F)F`: the outcome (in [1]; in test [2]; in [3]; in test [4]; in the test with KRT18 (gene 3875); in test [5]) was inactive. For the same molecule, the result in test [6], in test [7], in [8] and in test [9] was inactive. Also, the AC50 in [5] was 1.47 µM (active).
Consider `FC(F)(F)C(F)(F)C(F)(F)C(F)(F)C(F)(F)C(F)(F)C(F)(F)CCI`, for which the outcome (in [1]; in test [2]; in [3]; in [4]; in the test with KRT18 (gene 3875); in test [5]) was inactive. Moreover, the outcome in [6], in test [7], in test [8] and in test [9] was inactive. For the same molecule, the AC50 in test [3] was 662 nM (active).
On to `O=C(O)CCC(F)(F)C(F)(F)C(F)(F)C(F)(F)C(F)(F)C(F)(F)C(F)(F)F`, for which the result (in test [1]; in test [3]; in [4]; with KRT18 (gene 3875); in test [5]; in test [6]) was inactive. Besides, the result in test [7], in test [8] and in [9] was inactive. Moreover, the AC50 in test [2] is 3.43 µM (active) and 2.52 µM (active).
As for `NCC(F)(F)C(F)(F)C(F)(F)C(F)(F)C(F)(F)C(F)(F)C(F)(F)C(F)(F)F`, the result (in test [1]; in test [2]; in test [3]; in test [4]; with KRT18 (gene 3875); in test [5]) was inactive. Further, the result in test [6], in [7], in [8] and in [9] was inactive.
Take `O=C(Cl)C(F)(F)C(F)(F)C(F)(F)C(F)(F)C(F)(F)C(F)(F)C(F)(F)F`: the result (in [1]; in [2]; in [3]; in test [4]; with KRT18 (gene 3875); in [5]) was inactive. Further, the outcome in [6], in test [7], in test [8] and in [9] was inactive. Moreover, in test [3], the AC50 is 15900 nM (active).
`OCC(O)CC(F)(F)C(F)(F)C(F)(F)C(F)(F)C(F)(F)C(F)(F)C(F)(F)C(F)(F)F` (configuration not stated): the result (in [1]; in test [2]; in test [3]; in test [4]; in the test with KRT18 (gene 3875); in test [5]) was inactive. Also, the outcome in test [6], in test [7], in test [8] and in test [9] was inactive.
On to `NS(=O)(=O)C(F)(F)C(F)(F)C(F)(F)C(F)(F)C(F)(F)C(F)(F)F`, for which the result (in test [1]; in test [2]; in [4]; with KRT18 (gene 3875); in test [6]; in test [7]) was inactive. Further, the outcome in test [8] and in test [9] was inactive. For the same molecule, the AC50 in test [2] is 30 µM (active); in test [3] it was 25.1 µM (active) and 15.2 µM (active); in test [5], 13.9 µM (active) and 15 µM (active).
